# Screening data (PubChem)
# The list is not random: actives were taken first. Their share in the collection is about 14%.
# Pf growth 96h = P. falciparum growth inhibition at 96 hours; P. falciparum luciferase reporter growth, 96 h; Potency, µM (doses to about 28.7 µM), inactives show top-dose activity change, negative = inhibition, most hits filed as inhibitors; 6.9% of 320,000 active; AID 504834; further: potency means the concentration at half of the fitted maximal effect
#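 Plates of compound plus infected erythrocytes (2% hematocrit, 0.05% parasitemia final) incubate 96 hours, 37 C, 5% CO2. Detection reagent added; reduced luminescence from the parasites' luciferase reporter flags inhibition.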
# Lassa entry inh = blocks Lassa virus binding to or entry into cells | Potency, µM (top dose mostly 37.9 µM), for inactives: at the top dose activity change, negative = inhibition, actives largely listed as inhibitors | AID 540256 | 1.2% of 300,000 active | Lassa virus pseudotype entry inhibition, cell reporter; calls by dose curve; tested in HEK293 cells; further: potency means the concentration at half of the fitted maximal effect; nearly all actives have a fitted effect of over 50% in size
# Marburg entry inh = inhibitors of Marburg virus binding or cell entry; Potency, µM (series often up to 37.8 µM), for inactives: top-dose activity change, negative = inhibition, usual class: inhibitors; 1.8% of 300,000 active; Marburg virus pseudotyped entry inhibition, cell reporter; AID 540276; calls by dose curve; tested in HEK293 cells; further: potency means the concentration at half of the fitted maximal effect
# Pf growth 48h = P. falciparum growth inhibition at 48 hours (one generation); 5.9% of 310,000 active; Potency, µM (top dose mostly 28.7 µM), for the others: at the highest dose activity change, negative = inhibition, most hits filed as inhibitors; P. falciparum luciferase growth in erythrocytes, 48 h; further: potency means the concentration at half of the fitted maximal effect
#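 Here the parasites carry a stable luciferase gene and grow inside erythrocytes in Albumax-based RPMI medium with compound for one erythrocytic cycle. Activity is scored as loss of luminescent signal.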
# HCV inhibitor = blocks hepatitis C virus; Potency, µM (titrated, usually from 41.8 µM), for inactives: top-dose activity change, negative = inhibition, most hits filed as inhibitors; 3.4% of 340,000 active; Huh7.5.1 HCVcc-Cre infection, luciferase reporter, 44 h; AID 651820; further: potency means the concentration at half of the fitted maximal effect
#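 Luciferase read-out (15 sec integration) after a 15 min room-temperature substrate step quantifies HCVcc-Cre infection. Cells, 1,000 per well, had compound added 4 h post-plating, then virus at ~0.5 moi, and were cultured 44 h.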
# HCMV antiviral = inhibitors of human cytomegalovirus. HFF cells, HCMV-luciferase reporter, 72 h; hits give low values. activity change, negative = inhibition, % at 57.5 µM. 4.5% of 410,000 active; in the data active means activity change below about -60%; inconclusive means no clear call, values can overlap the other calls; inactive means above about -39%
#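 Two compound doses tested in HFFs infected with HCMV-luciferase, MOI 1 PFU/cell, 72 h at 37C. Lysate luminescence read with OneGlo; data normalized against buffer-only and 10uM Salinomycin inhibitor controls.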
# * marks the source's active call; other numbers are inactive results; ? = inconclusive; · = no result shown; ! = not active in a repeat; [ ] = remark or other dose. Unless noted, the call rests on the fitted dose curve; in most records, active means well fitted inhibition curve with a large enough effect; inconclusive means small, poorly fitted or top-dose-only effect, or another doubt; inactive means no such curve, though single readings can be large or run the other way. On the % scale 0 is the no-effect control and ±100 the full control effect.
SMILES,Pf growth 96h,Lassa entry inh,Marburg entry inh,Pf growth 48h,HCV inhibitor,HCMV antiviral
C[C@@H]1CCCCO[C@H](CN(C)S(=O)(=O)c2cn(C)cn2)[C@@H](C)CN([C@H](C)CO)C(=O)c2cc(NC(=O)CCCN(C)C)ccc2O1,·,·,·,·,·,-12
COCCNS(=O)(=O)c1ccc2c(c1)oc(=O)c1cc(S(=O)(=O)NCCOC)ccc12,1.9µM*,·,1%,?,9%,·
COc1ccc(S(=O)(=O)N(CC(=O)NCc2ccccc2OC)c2ccc(C)cc2)cc1,·,-20%[46.1 µM],·,·,·,-68*
COC(=O)C1=C(C)N(Cc2ccccc2)C(=NCc2cc(OC)c(OC)c(OC)c2)N[C@H]1c1cccc(F)c1,10µM*,·,·,10µM*,1%,·
COc1ccc(COC(=O)c2ccc(C)c(S(=O)(=O)N3CCOCC3)c2)cc1F,10µM*,-13%,0%,?,?,-30
CCN1CCCc2cc(CN(CCN3CCOCC3)C(=S)Nc3cccc(C)c3)ccc21,12µM*,?,?,?,-38%,-65*
COc1ccc(CN(C)C[C@@H]2OCCCC[C@H](C)Oc3ccc(NC(=O)Nc4ccc(F)cc4)cc3C(=O)N([C@H](C)CO)C[C@H]2C)cc1,·,·,·,·,·,-102*
CC(C)CC(N(C)C)C1(c2ccc(Cl)cc2)CCC1 (stereo not drawn),-12%,·,·,1%,3.5µM*!,?
CC1=C(C(=O)OC(C)C)C(c2ccc(Cl)cc2)n2c(s/c(=C\c3ccc(OCC(=O)O)cc3)c2=O)=N1 (stereo not drawn),7.4µM*,·,·,12µM*,-11%,7
Cc1ccc(S(=O)(=O)N(C)c2ccc(OCC(=O)Nc3nc4c(ccc5ccccc54)s3)cc2)cc1,-28%,2%,1.4µM*,1%,?,24
Cc1[nH]c2ccccc2c1CCNC(=O)c1ccc2c(c1[N+](=O)[O-])C(=O)c1ccccc1C2=O,?,?,?,?,?,-75*
Cc1ccccc1-c1ccc2c(c1)COCC(=O)N2C,·,·,·,·,·,1
CCn1cc(C2C3=C(CC(C)(C)CC3=O)N(c3ccc(C)cc3)C3=C2C(=O)CC(C)(C)C3)c(C)n1,·,·,·,·,1%,0
COc1ccc(CNCC(O)COc2ccc(C(C)(C)c3ccccc3)cc2)cc1 (stereo not drawn),?,?,?,9.3µM*,5%,?
COc1cc(OC)cc(-c2c(C#Cc3ccsc3)c3cc(-c4cccc5[nH]cc(C=O)c45)ccc3n2C)c1,·,·,·,·,10µM*,-1
O=C(COC(=O)CSc1ccccc1)NC1CCS(=O)(=O)C1 (stereo not drawn),·,·,·,·,·,-16
CN(Cc1ccc(Cl)cc1)C(=O)CNC(=O)C12CC3CC(CC(C3)C1)C2,10µM*,?,?,9.3µM*,-8%,39
C#C[C@]1(O)CCC2C3C(=O)C=C4C(Cl)=CCC[C@]4(C)C3CC[C@@]21C (stereo partly drawn),·,0%[46.1 µM],-6%[46.1 µM],·,4%,-80*
CC(=O)c1sc(NC(=O)c2ccc(Cn3cc(Br)cn3)o2)nc1C,54%,3%,6%,9%,8%,17
COc1ccc(S(=O)(=O)N[C@@H](Cc2ccccc2)C(=O)N2CC[C@@]3(O)CCCC[C@H]3C2)cc1,·,-14%,?,-21%,-3%,6
CCc1noc2cc(-c3ccccc3)n(C)c(=O)c12,·,·,·,·,·,18
O=CNC1CCCc2c1[nH]c1ccc(Cl)cc21 (stereo not drawn),·,?,?,16%,7.1µM*,?
O=c1c(Cl)c(NCc2ccc(F)cc2)cnn1C12CC3CC(CC(C3)C1)C2,28%,-12%,1%,13µM*,-23%,-24
CC(=O)NC(c1ccccc1)c1nc(-c2cccc(F)c2)cs1 (stereo not drawn),·,·,·,·,·,3
CC(C)N1CCC(=NNC(=O)c2cccs2)CC1,23%,10%[46.1 µM],?,17%,8%,27
SMILES,Pf growth 96h,Lassa entry inh,Marburg entry inh,Pf growth 48h,HCV inhibitor,HCMV antiviral
Cc1ccc(C)c(CN2C(=O)c3ccccc3Sc3ccc(C(=O)NCc4ccco4)cc32)c1,·,?,·,·,·,-69*
COc1ccc(-c2cn(-c3ccc(Cl)cc3)c3[n+]2CCCCC3)cc1,?,?,-18%,?,-3%,-66*
COc1ccccc1-n1c(SCC(=O)NC(C)(C)C)nc(O)cc1=O,35%,-4%,15%,2.3µM*,27%,-37
O=C(c1cc(COc2ccc(F)cc2Cl)on1)N1CCCC(c2ccccc2)C1 (stereo not drawn),-9%,?,?,?,?,-37
O=C1C2C3C=CC(C3)C2C(=O)N1CCN1CCN(S(=O)(=O)c2ccc3ccccc3c2)CC1 (stereo not drawn),15%,?,2%,-18%,?,-22
CCOc1ccccc1N1CCN(c2nc3ccccc3nc2C(C#N)C(=O)OC)CC1 (stereo not drawn),?,18%,?,?,15%,0
CSc1ccc(CNC(=O)c2ccc(NC(=O)c3nsc4ccccc34)cc2)cc1,·,6%[46.1 µM],·,·,·,-96*
COc1ccc(CN2C(=O)c3ccccc3C(/C=N/OCc3ccc(Cl)cc3)C2=O)cc1 (stereo not drawn),?,-18%,?,?,-19%,-25
CCCCNC(=O)C(CC)Sc1nnc(-c2ccc(OC)c(OC)c2)c(-c2ccc(OC)c(OC)c2)n1 (stereo not drawn),·,-12%[46.1 µM],·,·,·,17
COc1ccc(N=c2oc3cc(O)ccc3cc2C(=O)NCC2CCCO2)cc1 (stereo not drawn),?,?,22%,?,-12%,5
Cc1noc(C)c1COC(=O)c1ccc(F)c(S(=O)(=O)N2CCOCC2)c1,?,·,·,?,3%,10
CCOC(=O)C(C)(C)Sc1ncnc2nc[nH]c12,?,21%[14.3 µM],18%,-2%,0%,-14
COc1ccc(-c2csc(C(NC(C)=O)c3ccccc3)n2)cc1 (stereo not drawn),·,·,·,·,·,25
COc1ccc(C)cc1S(=O)(=O)N(C)CC(=O)N1CCCC1,12µM*,·,·,7%,-5%,19
COc1ccc(-c2cc3c(nn2)-c2ccccc2C3=O)cc1,1.9µM*,?,?,19%,7%,-16
Cc1nn(CC(=O)N2CCCCCC2)c(=O)c2cc3occc3n12,?,0%[46.1 µM],-5%[46.1 µM],1%,2%,-62*
C=CCn1c(Cn2c(-c3cnccn3)nc3ccccc32)nc2ccccc21,·,·,·,·,·,36
O=C(N/N=C/c1ccco1)c1cc(-c2ccc(Cl)s2)[nH]n1,?,·,·,9.3µM*,-3%,8
Cc1c(OC(C)C(=O)NCCN2CCOCC2)ccc2c3c(c(=O)oc12)CCCC3 (stereo not drawn),?,·,·,-19%,?,?
CC(C)OC(=O)/C(=C/c1ccc2c(c1)c1ccccc1n2C)NC(=O)c1ccccc1,?,?,?,?,?,-17
COc1cc(OC)cc(-c2c(C#Cc3ccsc3)c3cc(-c4ccc(OC)c(OC)c4)ccc3n2C)c1,·,·,·,·,?,20
CCN(CC)C(=O)c1ncn(C)c1C(=O)N(CC)CC,·,·,·,·,11%,-66*
COc1ccc(N(Cc2nnc3n2CCCCC3)C(=O)Nc2ccc(Cl)cc2)cc1Cl,·,2%[46.1 µM],·,·,·,21
